# Screen size: about 53,000 compounds; about 900 (1.7%) showed an effect of 50% or more. Shown is part of a subset that was picked to be rich in strong results.
# Test system: Mycobacterium tuberculosis
# Test: Cornell - Phenotypic assay to identify agents that inhibit growth of Mycobacterium tuberculosis
# Assay type: functional
# Parameters: scale not given: direction of the effect not stated beside the values
# Conditions: 10 mM as filed; unlikely as a test dose
row,SMILES,Percent Effect [%]
1,CCN(CC)C(=O)CN1CCC2(C=Cc3cc(Cl)c(C)cc3O2)CC1,52.2
2,CN(C)C(=O)CN1CCCC(c2nccnc2-c2cccc(Cl)c2)C1 (configuration not stated),27.94
3,CC(=O)Nc1nc(C(=O)N2CCCC(c3cc(C)[nH]n3)C2)cs1 (configuration not stated),-1.903
4,CC(CNC(=O)Nc1ccc(F)cc1-n1cccc1)N1CCOCC1 (configuration not stated),31.56
5,CC(=O)N1CCC2(C1)CN(S(=O)(=O)c1ccccc1)C2,13.22
6,Cc1cccc(CN2CC[C@@H]3[C@@H]2CCN3C(=O)Cc2cccs2)n1.O=C(O)C(F)(F)F.O=C(O)C(F)(F)F,14.31
7,CNC(=O)C(C)CN(C)C(=O)Nc1cc(F)cc(Br)c1 (configuration not stated),72.87
8,CC(Nc1nc(-c2ccncc2)nc2c1CCNC2)c1ccccc1 (configuration not stated),16.91
9,CC(CNC(=O)Nc1ccc(N(C)C)nc1)Cn1cccn1 (configuration not stated),53.74
10,CC[C@@H]1N(Cc2ccsc2)CCC[C@]12CCC(=O)N2C.O=C(O)C(F)(F)F,2.508
11,Cc1ccc(NS(=O)(=O)c2cnn(-c3ccccc3)c2)c(C(=O)O)c1,55.25
12,COc1cccc(C(=O)N2C[C@@H](c3ccccc3)[C@@H]3NCCCC[C@@H]32)c1,4.696
13,Cc1cnc(N2CCc3onc(COc4cccnc4)c3C2)nc1,-20.46
14,CCc1noc(C(C)N2CCN(CC(=O)N3CCOCC3)CC2)n1 (configuration not stated),11.6
15,O=C1COC2(CCN(Cc3ccco3)CC2)CN1Cc1cccnc1,24.6
16,Cc1cc(NC(=O)CN2CCCC2Cn2nc(C)nc2C)on1 (configuration not stated),9.67
17,O=C(NCc1ccccc1)N1CCC(Oc2ncccc2Br)CC1,-14.28
18,CC(C)c1nn(C)c(N(C)C)c1CNCC(O)c1ccccc1F (configuration not stated),40.49
19,COC(=O)c1ccc(N2CCC(c3ccccc3)CC2)nn1,26.44
20,Cc1ccc(CN(CCN(C)C)Cc2c(C)nc3sccn23)o1.O=C(O)CC(O)(CC(=O)O)C(=O)O,26.14
21,CC(C)Nc1nc2c(s1)C(=O)CN(CC1CC1)C2,-4.506
22,COCCN1CCO[C@H]2CN(Cc3cc[nH]n3)C[C@H]21.O=C(O)C(F)(F)F.O=C(O)C(F)(F)F,-6.862
23,Cc1c(C(=O)NC2CCCOC2)nnn1-c1ccccc1 (configuration not stated),-4.644

row,SMILES,Percent Effect [%]
1,CC(Nc1ccc2c(c1)CCC2)c1nc(C2CC2)no1 (configuration not stated),27.18
2,COCC1CCN(C(=O)c2cn(Cc3ccccc3F)nn2)CC1,25.9
3,O=C(O)c1cc(/C=C/c2ccccc2)ncn1,65.58
4,OCc1ccc(CN(CCCn2ccnc2)Cc2cccnc2)o1,33.2
5,Cc1noc(C(C)Nc2ccc(N3CCOCC3)cc2C)n1 (configuration not stated),61.87
6,O=C(O)CC(CC(=O)NCCc1cccs1)c1cccs1 (configuration not stated),23.94
7,CCn1ccnc1CN1CCCN(C(=O)COC2CCCC2)CC1,-24.49
8,Cc1nn(C)cc1CN1CCCC1c1cccc(Nc2nccs2)n1 (configuration not stated),56.13
9,CCN1CCCC1CNC(=O)Cc1c(C)n[nH]c1-c1ccc(OC)cc1 (configuration not stated),17.71
10,CCC(C(=O)Nc1ccc2cn(CC)nc2c1)N1CCCC1=O (configuration not stated),13.02
11,CC(C)N1CCO[C@H]2CN(Cc3cc[nH]n3)C[C@H]21.O=C(O)C(F)(F)F.O=C(O)C(F)(F)F,-4.182
12,COCCC(=O)NCc1ccc(-c2ccccc2C(=O)O)nc1,47.85
13,CC(Oc1ccccc1C(F)(F)F)C(=O)NS(=O)(=O)C(C)C (configuration not stated),54.22
14,O=C(NCc1cccnc1)C1=NN(c2ccccc2)C(=O)CN1,-12.05
15,COCC(=O)Nc1ccc(Oc2ccsc2C(=O)O)cc1,86.45
16,COCc1ccc(CNC(=O)C2=NN(c3ccccc3)C(=O)CN2)cc1,-8.016
17,Cc1cc2c(=O)n3c(nc2s1)CCN(Cc1cnn(C)c1C)CC3.Cl,-41.11
18,COc1cccc(CN2CCCCCC2c2cccs2)c1O (configuration not stated),38.44
19,Cc1nnc(NCC2(c3ccccc3)CCC2)c(C#N)c1C,47.49
20,CC(C)c1nc(-c2cc(C(=O)O)c3ccccn23)cs1,89.3
21,c1ccc(N2CCOCC3(CCCN(c4nccs4)C3)C2)nc1 (configuration not stated),23.66
22,CN(CCC(F)(F)F)c1nc2ccccc2c(=O)[nH]1,-4.598
23,COCCNc1ccc(CC2CCCN(C3CCCC3)C2)nn1 (configuration not stated),39.43

row,SMILES,Percent Effect [%]
1,OCCNc1nccc(-c2cn3nccc3nc2C2CCCCC2)n1,15.49
2,CCN(Cc1cccc(Cl)c1)Cc1ncc(C(C)(C)C)o1,0.2424
3,Cc1occc1C(=O)N1CCC2(CC1)CN(c1ccccn1)CCO2.O=C(O)C(F)(F)F,15.62
4,Cc1ccoc1C(=O)NC1CCN(Cc2ccccc2C#N)CC1,-4.356
5,CC1CCN(c2ccc(C(=O)N3CCCC3c3ccc[nH]3)cn2)CC1 (configuration not stated),84.24
6,Cc1cnc(NS(=O)(=O)c2cccc(C#N)c2)s1,-17.84
7,CC(C)[C@H]1CN(Cc2ccncc2)C[C@@H]1NC(=O)C1(C#N)CCOCC1,8.101
8,CC(C)N(CCNc1nc(C2CCCC2)nc2c1cnn2C)C(C)C,95.65
9,O=C(O)C(F)(F)F.O=C(O)C(F)(F)F.c1cnn(CCCO[C@@H]2CC[C@H]3[C@H]2OCCN3CC2CCOCC2)c1,-30.39
10,CCOC(=O)[C@@H]1[C@@H](O)C(=O)N(C)C12CCN(C(=O)OC)CC2,-16.14
11,NC(=O)NC(=O)CNC1(c2ccc(Cl)cc2)CCCC1,4.44
12,Cc1ccccc1S(=O)(=O)N[C@@H]1CC[C@@H](N2CCNC(=O)C2)[C@@H]1O,54.18
13,Cc1cc(NC(=O)CN2CCCC2c2noc(C3CC3)n2)n(C)n1 (configuration not stated),-35.39
14,COCC(=O)N1CCCC1(C(=O)N(C)C)c1cnccn1 (configuration not stated),19.92
15,Cc1nonc1OCCNC(=O)COc1ccc(F)cc1F,26.66
16,CC(=O)N1CCC(c2nccnc2CNC(=O)c2cc[nH]n2)CC1,-11.98
17,CCn1cc(NC(=O)NC(CO)Cc2c[nH]c3ccccc23)cn1 (configuration not stated),-8.114
18,CC1CCC(NS(=O)(=O)CC(=O)NC(C2CC2)C2CC2)CC1 (configuration not stated),-19.5
19,CC(NC(=O)N1CCNC(=O)CC1)c1ccc(OC(F)F)cc1 (configuration not stated),-26.09
20,O=C(Nc1cncc(Br)c1O)c1ccon1,105.3
21,CCOc1ncccc1CNCc1c(C(C)C)nn(C)c1N(C)C,-29.31

# — ChEMBL document CHEMBL3988442, “University of Dundee, Small-Polar-MMV Screening Library” (2021)
